A selection: hits, their analogues and other compounds. The true share with any hit is near 5.3%.
JMJD2A Tudor: JMJD2A Tudor domain (human) inhibition. AlphaScreen JMJD2A-Tudor / H3K4me3 peptide binding. Potency, µM (highest dose often 114 µM), actives largely listed as inhibitors. actives 4.4% (n = 390,000). AID 504339; note: nearly all actives have a fitted effect of over 50% in size
BAZ2B block: BAZ2B (human) inhibition; AlphaScreen BAZ2B-H3K14Ac peptide displacement; actives 4.4% (n = 360,000); Potency, µM (series often up to 114 µM), most hits filed as inhibitors; Q9UIF8; note: nearly all actives have a fitted effect of over 60% in size
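BAZ2B (50 nM) with biotin-H3(5-23)K14Ac peptide (50 nM) in PBS pH 7.4, 0.01% Tween-20, preformed 30 min, then compound 30 min at room temperature; top concentration 110uM. AlphaScreen streptavidin donor/nickel chelate acceptor beads (10 ug/mL final), 20 min dark, signal read.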
TDP1 inh: TDP1 (human) enzyme inhibition; Q9NUW8; recombinant TDP1, AlphaScreen DNA substrate cleavage; Potency, µM (top dose mostly 130 µM), most hits filed as inhibitors; actives 0.28% (n = 350,000); AID 485290; note: nearly all actives have a fitted effect of over 40% in size
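Compounds were preincubated with Tdp1 (1 nM final) for 15 min at room temperature before substrate (15 nM final) started a 5 min reaction; beads (10 ug/ml final) were then added for 10 min before AlphaScreen detection.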
Six1-Eya2 inh: Six1/Eya2 interaction inhibition | actives 0.56% (n = 360,000) | Q15475+O00167 | AID 651725 | AlphaScreen GST-Six1/His-Eya2 binding, biochemical; active compounds read low | activity change, % (test concentration not listed); in the data active = activity change below about -65%; inconclusive = mostly about -30% to -63%
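Homogeneous AlphaScreen proximity assay pairing GST-Six1 with His-tagged Eya2 (added as 5X mix: 250 nM and 500 nM) in 50 mM Tris pH 8.0, 300 mM NaCl, 1 mM TCEP. Glutathione donor and nickel acceptor beads; 1 h, 37 °C, dark.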
HP1b chromo inh: HP1-beta chromodomain-methylated histone interaction inhibition | Potency, µM (doses to about 114 µM), usual class: inhibitors | P83916 | AlphaScreen HP1-beta / biotin-H3K9me3 peptide binding | actives 0.56% (n = 390,000); note: nearly all actives have a fitted effect of over 70% in size
Target sequence (P83916 whole entry, looked up): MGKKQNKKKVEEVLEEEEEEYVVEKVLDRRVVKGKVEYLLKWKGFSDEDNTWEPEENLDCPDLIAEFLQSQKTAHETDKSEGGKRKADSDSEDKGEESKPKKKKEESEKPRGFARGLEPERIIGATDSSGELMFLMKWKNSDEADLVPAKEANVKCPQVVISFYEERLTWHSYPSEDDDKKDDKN
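Compound inhibition of the preformed complex between 50 nM HP1-beta and 50 nM biotinylated H3K9me3 peptide was read by AlphaScreen. Buffer was PBS pH 7.4 with 0.01% Tween-20. Incubations ran 30 min at room temperature, with 10 ug/mL donor/acceptor beads.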
CtBP-E1A inh: inhibitors of CtBP/E1A interaction; AlphaScreen GST-E1A/His-CtBP binding, 1536-well; active compounds read low; activity change, % (no concentration beside the values); actives 0.49% (n = 340,000); in the data active = activity change below about -65%; inconclusive = mostly about -30% to -63%
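Homogeneous bead-based format: GST-tagged E1A captured on glutathione donor beads, His-tagged CtBP on nickel acceptor beads; compounds precede bead addition by 2 h at 37 °C.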
Numbers stand for hits; n = inactive; u = inconclusive; x = not tested or not shown; ! = not active in a repeat; [ ] = another dose, or the depositor's remark. Unless noted, calls come from the whole dose curve; as a rule, active = well fitted inhibition curve with a large enough effect; inconclusive = small, poorly fitted or top-dose-only effect; inactive = no such curve, though single readings can be large or run the other way.

SMILES	JMJD2A Tudor	BAZ2B block	TDP1 inh	Six1-Eya2 inh	HP1b chromo inh	CtBP-E1A inh
COc1ccccc1CN(C)CC(=O)Nc1cccc2ccccc12	n	n	n	n	n	n
N#C/C(=C\c1ccc(N2CCOCC2)c([N+](=O)[O-])c1)c1nc2ccccc2[nH]1	u	35µM	n	n	n	u
Cc1cccc2sc(NNC(=O)c3cc(-c4cccs4)nc4ccccc34)nc12	u	3.55µM	n	n	n	n
Brc1ccc(CN2CCN(c3ccccn3)CC2)s1	7.94µM	44.7µM	x	n	u	n
Cc1ccn2c(Nc3ccccc3C)c(-c3ccc(N4CCOCC4)cc3)nc2c1	44.7µM	u	n	x	n	x
Cc1c(C(=O)N2CCCC2)oc2c1-c1nn(CC(=O)NC(C)c3ccccc3)cc1CC2 (stereo unspecified)	u	u	n	x	n	x
O=C(COc1ccccc1/C=C1\SC(=S)NC1=O)Nc1ccc(F)cc1	n	x	n	n	n	-85.4
N#Cc1c2n(c3c(=S)nc[nH]c13)CCCCC2	35.5µM	n	n	n	n	n
C=CCn1c(-c2sc3nc(C)cc(C)c3c2N)n[nH]c1=S	40µM	n	n	n	n	n
O/N=C1\CCC\C1=C/c1ccco1	n	u	n	n	n	n
O=C(NNc1ccnc2cc(Cl)ccc12)C1CCCCC1	n	n	n	n	n	n
COc1cc(/C=C2\SC(=S)N(C(C(=O)O)c3ccccc3)C2=O)ccc1O (stereo unspecified)	n	u	n	n	u	x
CC(C)OC(=O)c1cc2c(ccn2C)n1CC(=O)N(Cc1ccccc1)c1ccc(F)cc1	17.8µM	39.8µM	n	n	u	n
COCCCn1c(=O)c2ccccc2n2c(=S)[nH]nc12	10µM	n	x	n	u	n
COc1ccc(NC(=S)NCCc2c[nH]c3ccccc23)cc1	n	44.7µM	n	n	n	n
CCN(CC(F)(F)C(F)F)S(=O)(=O)c1ccc(NC(=O)OC)cc1	20µM	n	n	n	u	n
Cc1ccc(NC(=O)CNCCCN2CCOCC2)cc1S(=O)(=O)N1CCCCC1	17.8µM	50.1µM	n	n	u	n
CCC(Sc1ncccc1C(=O)O)C(=O)N1CCCC1 (stereo unspecified)	3.55µM	u	x	n	n	n
COc1ccc(S(=O)(=O)c2c(O)c3ccc(C(=O)Nc4cccc(F)c4)cc3[nH]c2=O)cc1	n	u	n	-66	n	x
O=C(Nc1nnc(SCc2ccc(F)cc2)s1)C1Cc2ccccc2CN1C(=O)c1ccco1 (stereo unspecified)	n	n	n	n	n	n
C=C(C(C)=O)C(O)c1ccccc1 (stereo unspecified)	x	x	n	x	x	x
O=C(O)CCS(=O)(=O)c1cccc2cccnc12	n	n	n	n	n	n
C=CCN=C1N[C@@H](c2cccc(C(F)(F)F)c2)C(C(=O)OC)=C(C)N1CC	u	u	x	n	n	n
COc1ccc(NC2=C(c3ccccc3)C(=O)c3ccccc32)cc1Cl	n	n	n	x	n	x
CCCCc1c2ccccc2nc2[nH]c3ccccc3c12	x	x	n	x	x	x
SMILES	JMJD2A Tudor	BAZ2B block	TDP1 inh	Six1-Eya2 inh	HP1b chromo inh	CtBP-E1A inh
COc1ccc(Cl)cc1-c1n[nH]c(=S)n1Cc1ccccc1	n	n	n	n	n	n
CCn1ccnc1CN(C)Cc1cn(-c2ccccc2)nc1-c1ccc(OC)cc1F	39.8µM	n	n	n	n	n
O=C(NCc1ccco1)c1ccc(COc2ccccc2Cl)cc1	56.2µM	n	n	n	n	n
CCc1nnc(NC(=O)C2CCCN(C(=O)c3ccoc3)C2)s1 (stereo unspecified)	n	x	x	x	n	x
COc1cccc(C=NNc2nnc(NN=Cc3cccc(OC)c3OC)c3ccccc23)c1OC	35µM	x	x	-78	u	-86
COc1ccc(C2c3c(-c4ccccc4O)n[nH]c3C(=O)N2CCc2ccccc2)cc1 (stereo unspecified)	u	n	n	x	n	x
O=C(CCN1C(=O)/C(=C\c2ccccc2)SC1=S)Nc1ccc(C(=O)O)cc1	u	56µM	x	n	n	n
CCOC(=O)c1[nH]c2ccc(F)cc2c1NC(=O)Nc1ccccc1OC	n	n	n	n	n	n
Cc1ccccc1C(=O)Nc1ccc(N2CCCC2)cc1	28µM	u	n	n	n	n
CC(=O)Nc1ccc(Nc2nc(-c3cc4ccccc4oc3=O)cs2)cc1	n	n	n	n	n	n
O=C(c1cc(C2CC2)nn1-c1ccccc1)N1CCN(c2ccccc2O)CC1	n	x	n	n	n	n
CCOC(=O)c1c(C)c(C(=O)NCc2ccco2)c(C)n1Cc1ccccc1	35.5µM	u	n	n	n	n
Nc1nonc1-c1nc2ccccc2n1CC(=O)N/N=C/c1ccc(-c2cccc(C(=O)O)c2)o1	40µM	20µM	14µM	u	50µM	n
O=C(Cn1cc(C(F)(F)F)ccc1=O)N/N=C/c1ccccc1O	n[11.4 µM]	n	n	u	n	-91
CN(C=[N+](C)C)c1cccc2c1C(=O)c1ccccc1C2=O	45µM	18µM	n	-66	16µM	-68
S=c1[nH]nc(-c2ccco2)n1/N=C/c1c(Cl)cccc1Cl	u	n	x	n	n	x
COc1cccc(OC)c1C(=O)Nc1ccccc1N1CCCC1	n	n	n	n	n	n
O=C1c2cccc3cccc(c23)C(=O)N1CCCc1n[nH]c(=S)n1-c1ccccc1	12.6µM	n	n	n	n	n
O=C(Nc1ccc(NC(=O)C2CC2)nc1)c1cnccn1	n	n	n	n	n	x
O=C(O)c1ccc(S(=O)(=O)N[C@H](Cc2c[nH]c3ccccc23)C(=O)O)cc1	n	n	n	x	x	x
O=C(Cc1cccs1)N=Nc1c(O)[nH]c2ccc(Br)cc12	u	u	n	n	n	n
Cc1cc(C)c(NC(=O)Cn2c(=O)n(Cc3ccc(C(=O)NCc4ccco4)cc3)c(=O)c3sccc32)c(C)c1	n	50µM	n	x	n	x
CCOc1ccc(OCCC(=O)N(CC(=O)Nc2ccccc2C(F)(F)F)Cc2ccco2)cc1	n	50.1µM	n	n	n	n

Bioassay records (PubChem BioAssay)
